# Source: PubChem (several laboratories)
# CHT block: human CHT choline transport inhibition; Q9GZV3; CHT-expressing cells, membrane potential dye, choline response; stronger effect = lower value; B-score at 10 µM; hit rate 0.86% among 310,000; AID 488975;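 active means B-score over 3 SD under the library average, and starting fluorescence ratio not unusually high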;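 further: choline stimulus applied at its EC90 after an EC20 pre-addition; B-score computed on integrated fluorescence ratio after choline addition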
# TAG inh: inhibitors of triacylglycerol accumulation | H9c2 cells, Nile Red lipid (TAG) fluorescence; cells loaded with 200 µM oleic acid | inhibition, % at 12.5 µM | hit rate 0.66% among 230,000 | AID 651582;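 active means pattern-corrected inhibition of lipid staining of at least 50% with the nuclear-stain viability signal not falling by more than 50%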;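 further: 0% = DMSO wells and 100% = triacsin C control wells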
# MIN6 prolif: inducers of beta-cell replication in MIN6 cells; hit rate 0.29% among 330,000; proliferation, % at 10 µM; MIN6 cells proliferation, ATPlite luminescence, 48 h; cells starved in 0.2% serum; 100% = growth in 10% serum; AID 2380;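 active means compounds whose signal lies at least 3.5 SD above the mean of all wells on their plate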;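 further: 0% = DMSO-treated cells in low-serum medium and 100% = 10% serum control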
# CHT PAM: allosterically activates the human high affinity choline transporter; CHT-expressing cells, membrane potential dye, choline EC20; stronger effect = higher value; LV-AA mutant CHT in HEK293 cells; Q9GZV3; B-score at 10 µM; hit rate 0.49% among 310,000;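 active means initial fluorescence not abnormally high and integrated response B-score, plate-corrected, over 3 SD above library mean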
# CHT block conf: confirmation of human choline transporter CHT inhibitors. shares compounds with CHT block. CHT-expressing cells, choline membrane potential dye; LV-to-AA substituted CHT, HEK293 cells. CHT activity remaining % of control (stronger effect = lower value), % at 10 µM. hit rate 70% among 2,400;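 active means choline transporter activity left, mean of duplicates at 10 µM, below buffer-only control mean minus 3 SD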;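 further: depolarization triggered by choline at its EC90 following an EC20 pre-addition; 0% = hemicholinium-3 full block and 100% = buffer-only control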
# HEK293 CHT ctr: counter-screen for CHT inhibitors: effect in parental HEK293 cells | membrane potential ratio readout (active if shifted either direction beyond buffer ±3SD; no single direction) at 10 µM | hit rate 4% among 2,400 | membrane potential dye, choline response; active = decrease or increase beyond buffer ±3SD | shares compounds with CHT block;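 further: parental cells lack the transporter so any hit is non-specific; ratio is peak minus trough fluorescence over baseline after EC90 choline challenge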
# An asterisk follows results filed as active; i = inactive; · = no result given. An excerpt weighted towards active compounds, which were near 1.7% of everything screened.
SMILES,CHT block,TAG inh,MIN6 prolif,CHT PAM,CHT block conf,HEK293 CHT ctr
CC(C)OCCCn1c(SCC(=O)Nc2ccccc2C(F)(F)F)nc2nccnc2c1=O,i,·,0,i,·,·
O=C1/C(=C\c2ccccn2)SC(=S)N1c1ccc(S(=O)(=O)Nc2nccs2)cc1,-7*,-7,-1,i,i,i
COc1cc2c(cc1OC)-c1cc(Nc3ccccc3C)nc(=O)n1CC2,i,·,7,i,·,·
O=S(=O)(c1ccc(N2CCCC2)nc1)N1CCCC1,-5.8*,-1,-1,i,43%*,i
Cc1oc2c(c(=O)c1C)C(=O)CC(c1ccccc1)C2 (centres undefined),i,13,-2,i,·,·
CCOC(=O)c1oc2nc(CC(C)C)c3c(c2c1N)CCCC3,-11*,18,-2,i,13%*,i
Cc1ccc(-c2nc3ncccn3c2NC2CCCC2)o1,i,-14,0,i,·,·
CN1CCN(c2ncc(CN3C(=O)c4ccccc4C3=O)s2)CC1,-5.3*,9,-2,i,57%*,i
Cc1nc2ccccc2n1Cc1ccccc1,i,·,-1,i,·,·
Cc1noc(NS(=O)(=O)c2ccc(NC(=O)COc3ccc(Cl)cc3Cl)cc2)c1C,-6.4*,·,3,i,39%*,i
CN1CCCC(C)(C(=O)Nc2ccc(-n3cccc3)cc2)C1 (centres undefined),·,-10,·,·,·,·
O=C(NNC(=S)NC(=O)C12CC3CC(CC(C3)C1)C2)c1ccncc1,-9.6*,·,-2,i,53%*,i
CCOc1ccc(-n2c(SCc3ccc(C#N)cc3)nnc2-c2cccnc2)cc1,i,15,0,i,·,·
O=C(c1ccco1)N1CCC(c2nc(-c3ccccc3Cl)no2)CC1,-5.7*,·,1,i,i,i
CCCc1cc(=O)[nH]c(SCC(=O)c2cc(C)n(CC(F)(F)F)c2C)n1,-6.3*,3,1,i,i,i
CCOC(=O)Cc1csc(NS(=O)(=O)c2ccc3c4c(cccc24)C(=O)N3CC)n1,-5*,15,-3,i,46%*,i
CNC(=O)CSCc1cnn(-c2ccccc2)c1-n1cccc1,i,-5,1,i,·,·
O=C(CSc1cccc(C(F)(F)F)c1)NCc1ccccc1,-5.8*,·,3,i,i,i
CC12CCC(C(=O)Nc3ccncc3)(CC1O)C2(C)C (centres undefined),i,-1,-3,i,·,·
CC1(c2ccc3c(c2)OCCO3)NC(=O)N(CC(=O)Nc2ccccc2)C1=O (centres undefined),·,7,-1,·,·,·
O=C1NC(=O)C(=Cc2ccccc2[N+](=O)[O-])S1,·,22,·,·,·,·
CC1=C(C(=O)OCC(Cl)(Cl)Cl)N2C(=O)C(NC(=O)Cc3ccccc3)C2SC1 (centres undefined),-12*,9,2,i,i,i
CN(C)S(=O)(=O)c1ccc(NC(=O)Cc2ccc(S(=O)(=O)N3CCOCC3)s2)cc1,i,6,2,i,·,·
O=[N+]([O-])c1ccc(Sc2ncc3ccccn23)nc1,-13*,4,-2,i,7.7%*,i
CC(C)=CCC/C(C)=C/CNC(=O)C[C@H]1C[C@H](C(=O)N(C(C)C)C(C)C)[C@@]2(C)c3[nH]c4ccc(Cl)cc4c3CCN2C1=O,·,46,·,·,·,·
CCOC(=O)c1ccc(CC(=O)c2ccc(O)cc2O)o1,-6*,-18,2,i,68%*,i
CCN(Cc1ccncc1)C(=O)c1cc(COc2ccc(F)cc2Cl)on1,-5.7*,12,4,i,49%*,i
O=C(CC1(O)C(=O)Nc2ccc(Br)cc21)c1ccccc1 (centres undefined),·,-4,·,·,·,·
